Source: PubChem BioAssay
Sampled rows, rich in hits. Any-hit rate of the full collection: about 10%.
NPR1 antag: human Npr1 receptor antagonism. HEK293 hNpr1 GloSensor cGMP, ANP-stimulated luminescence. Potency, µM (doses to about 46.3 µM), inactives show top-dose activity change, negative = inhibition, actives largely listed as inhibitors. 76,000 tested, 1.6% active; calls by dose curve; also: % is scaled to controls: 0 for no effect and ±100 for the full control effect; nearly all actives have a fitted effect of over 60% in size
Target sequence (P16066 whole entry, looked up): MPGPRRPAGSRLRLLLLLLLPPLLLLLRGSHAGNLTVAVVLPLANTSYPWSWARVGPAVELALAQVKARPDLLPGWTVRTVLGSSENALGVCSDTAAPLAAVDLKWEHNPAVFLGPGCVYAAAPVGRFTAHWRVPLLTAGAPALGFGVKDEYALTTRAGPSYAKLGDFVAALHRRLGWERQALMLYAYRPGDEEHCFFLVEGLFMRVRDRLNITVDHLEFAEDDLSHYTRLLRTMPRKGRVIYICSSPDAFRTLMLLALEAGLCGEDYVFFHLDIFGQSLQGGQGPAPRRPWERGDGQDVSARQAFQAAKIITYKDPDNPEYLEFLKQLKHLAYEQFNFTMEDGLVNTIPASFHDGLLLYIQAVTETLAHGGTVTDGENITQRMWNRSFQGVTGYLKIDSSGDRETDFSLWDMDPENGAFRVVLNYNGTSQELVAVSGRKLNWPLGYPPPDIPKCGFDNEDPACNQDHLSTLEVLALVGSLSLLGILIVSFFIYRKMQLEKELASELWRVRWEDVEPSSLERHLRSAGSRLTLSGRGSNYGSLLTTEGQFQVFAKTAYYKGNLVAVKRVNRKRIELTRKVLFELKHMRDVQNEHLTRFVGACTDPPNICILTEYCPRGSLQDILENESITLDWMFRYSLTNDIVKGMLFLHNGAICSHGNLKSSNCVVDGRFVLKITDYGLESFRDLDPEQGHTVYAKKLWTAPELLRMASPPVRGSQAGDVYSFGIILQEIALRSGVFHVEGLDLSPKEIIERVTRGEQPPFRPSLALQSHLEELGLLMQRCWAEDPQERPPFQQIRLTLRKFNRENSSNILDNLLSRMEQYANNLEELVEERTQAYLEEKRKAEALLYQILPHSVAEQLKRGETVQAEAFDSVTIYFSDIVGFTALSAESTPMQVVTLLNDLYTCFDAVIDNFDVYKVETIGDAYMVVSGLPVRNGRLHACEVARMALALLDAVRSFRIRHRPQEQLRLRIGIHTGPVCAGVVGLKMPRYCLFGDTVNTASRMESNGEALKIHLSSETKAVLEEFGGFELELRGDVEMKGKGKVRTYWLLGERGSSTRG
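HEK293 cells stably expressing human Npr1 and cGMP GloSensor pGS-40F, loaded 2 h with 2% GloSensor reagent, given compound 30 min at room temperature. Luminescence read before and 20 min after 0.1 nM hNppA.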
GPT2 inhibitor: inhibitors of human GPT2 alanine aminotransferase; 100,000 tested, 0.25% active; Potency, µM (highest dose often 57.7 µM), for the others: at the highest dose activity change, negative = inhibition, actives largely listed as inhibitors; Recombinant GPT2, coupled pyruvate oxidase/HRP Amplex Red fluorescence; Q8TD30; also: % is scaled to controls: 0 for no effect and ±100 for the full control effect; nearly all actives have a fitted effect of over 60% in size
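Fluorescence read-out: pyruvate from GPT2 turnover coupled to pyruvate oxidase, HRP and Amplex Red (0.2mM ThPP, 0.2U/mL PO and HRP, 50uM Amplex final). Substrates 250uM a-KG, 2mM L-alanine; enzyme 10ng/uL; 30 min RT.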
3T3 cytotox: kills NIH 3T3 cells; NIH 3T3 viability, CellTiter-Glo ATP luminescence, 48-72 h; Potency, µM (highest dose often 96.7 µM), inactives show at the highest dose activity change, negative = cytotoxicity, most hits filed as inhibitors; 94,000 tested, 4.3% active; AID 1345082; also: % is scaled to controls: 0 for no effect and ±100 for the full control effect; nearly all actives have a fitted effect of over 55% in size
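Cells were seeded at 400 per well, treated with pin-transferred compound, and kept 48 or 72 hr at 37 °C before CellTiter-Glo addition and luminescence imaging of cellular ATP.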
FLuc inh-1: Photinus pyralis luciferase inhibition | 76,000 tested, 2.5% active | Potency, µM (doses to about 115 µM), usual class: inhibitors | AID 1347043 | P08659 | purified P. pyralis luciferase, luminescence, biochemical; also: % is scaled to controls: 0 for no effect and ±100 for the full control effect; nearly all actives have a fitted effect of over 65% in size
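Purified P. pyralis luciferase (10nM final) in 50mM Tris acetate pH 7.5, 10mM Mg acetate, 0.01% Tween-20, 0.05% BSA with 10uM D-luciferin and 10uM ATP. Compounds titrated qHTS. Luminescence imaged on CCD.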
HEK cytotox: cytotoxic compounds in HEK 293 cells; HEK 293 viability, ATP luminescence (CellTiter-Glo), 48-72 h; Potency, µM (titrated, usually from 115 µM), for the others: top-dose activity change, negative = cytotoxicity, hits mostly inhibitors; 94,000 tested, 6.6% active; AID 1345083; also: % is scaled to controls: 0 for no effect and ±100 for the full control effect; nearly all actives have a fitted effect of over 60% in size
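HEK 293 cells at 250 cells/well were exposed to compounds by pintool transfer for 48 or 72 hr at 37 degree Celsius, 5% CO2. Viability was read as ATP-coupled luminescence with CellTiter-Glo after 10 min at room temperature.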
FLuc SDR no ATP: firefly luciferase binding stabilization, ATP absent; shares compounds with FLuc inh-1; Purified FLuc-C-HiBiT, Nano-Glo HiBiT luminescence, no ATP; Potency, µM (titrated, usually from 32.7 µM), inactives show at the highest dose activation (signal gain), usual class: activators; 1,300 tested, 7.8% active; AID 1963318; also: nearly all actives have a fitted effect of over 55% in size
FLuc SDR ATP: binders stabilizing firefly luciferase, plus ATP | shares compounds with FLuc inh-1 | purified FLuc-C-HiBiT + ATP, HiBiT complementation luminescence | Potency, µM (doses to about 32.7 µM), for inactives: at the highest dose activation (gain of signal), actives largely listed as activators | 1,300 tested, 8.7% active | AID 1963319;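 also: signal reports ligand binding via conformational change of the enzyme rather than luciferase catalysis; % of control where 0% means no effect; nearly all actives have a fitted effect of over 55% in size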
FLuc inh-2: firefly luciferase enzyme inhibition | shares compounds with FLuc inh-1 | purified FLuc-C-HiBiT enzyme, luciferin luminescence | Potency, µM (titrated, usually from 32.7 µM), inactives show at the top dose activity change, negative = inhibition, hits mostly inhibitors | 1,300 tested, 42% active | AID 1963320; also: % is scaled to controls: 0 for no effect and ±100 for the full control effect; nearly all actives have a fitted effect of over 70% in size
Numbers without * were called inactive; i = inactive; ? = inconclusive; / = no result shown; [ ] = another dose, or the depositor's remark. Unless noted, calls follow the shape of the dose curve; as a rule, active = well fitted curve in the direction sought with a large enough effect; inconclusive = small, poorly fitted or top-dose-only effect, or another doubt; inactive = no such curve, though single readings can be large; an effect the other way counts as inactive or inconclusive. Potency is read from the fitted curve at half-maximal effect.

SMILES	NPR1 antag	GPT2 inhibitor	3T3 cytotox	FLuc inh-1	HEK cytotox	FLuc SDR no ATP	FLuc SDR ATP	FLuc inh-2
Cn1nccc1C(=O)N1[C@@H]2CC[C@H]1CC(NC(=O)c1ccc(F)cc1)C2 (some centres undefined)	-0.9%	0.1%	1.6%	i	i	/	/	/
Cc1ccc(CN2CCc3nc(N(C)Cc4cccnc4)[nH]c(=O)c3CC2)s1	4.3%	2.3%	?	i	?	/	/	/
Cc1nn(-c2ccc(F)cc2)c(Oc2ccccc2F)c1CCC(=O)N1CCSCC1	-16.0%	4.2%	?	i	?	/	/	/
CCN1C(=O)CCc2cc(NC(=O)c3ccc(C(C)C)cc3)ccc21	?	i	?	3.55µM*	?	25.3%	13.6%	?
COCC(=O)N1CCC(Oc2nccnc2N(C)C)C1 (centres undefined)	-3.6%	3.4%	-21.6%	i	-6.1%	/	/	/
COc1ccc(NC(=O)Nc2ccc(C)n(CC(=O)N3CCCCCC3)c2=O)cc1	-0.7%	-8.4%	i	8.91µM*	-1.6%	?	?	9.89µM*
COc1ccc(NC(=O)NC2CCN(C(=O)N3CC4CC(C3)[C@H]3CCCC(=O)N3C4)CC2)cc1 (some centres undefined)	-5.2%	i	-9.0%	i	-21.0%	/	/	/
CCS(=O)(=O)c1cccc(C(=O)Nc2ccc(-c3nc4ccccc4s3)c(O)c2)c1	/	/	/	/	/	4.1%	4.2%	?
COc1cccc(C(=O)Nc2ccc(-c3nc4ccccc4s3)c(O)c2)c1	/	/	/	/	/	12.9%	9.2%	0.7%
O=C(c1[nH]ncc1Cl)N1CCOC(Cc2cccc(C(F)(F)F)c2)C1 (centres undefined)	-3.0%	3.1%	-29.1%	12.6µM*	?	12.6%	11.9%	-14.5%
O=C(C1CCCN([S+](=O)([O-])c2cccc(C(F)(F)F)c2)C1)N1CCC(c2nc3ccncc3[nH]2)CC1 (centres undefined)	/	i	?	/	?	/	/	/
COc1cccc(CNC(=O)Nc2cccc(-c3ccc(N4CCOCC4)nn3)c2)c1	?	?	?	1.12µM*	?	?	?	2.79µM*
CCOc1ccc2nc(N(Cc3cccnc3)C(=O)c3cccs3)sc2c1	/	/	/	/	/	10.1%	7.5%	-18.7%
Cc1cc2cc(C(=O)N3CCN(c4nc5ccccc5s4)CC3)ccc2o1	?	i	-4.2%	i	?	/	/	/
Nc1ncccc1CN1CCc2ncc(C(=O)NCc3ccccc3)n2CC1	?	i	?	i	?	/	/	/
COc1ccc(-c2cc(N3CCCN(C(=O)c4nn(C)c5ccccc45)CC3)n[nH]2)cc1	-11.8%	?	?	i	?	/	/	/
O=C(O)c1ccc(-c2ccc(N3CCCCCC3)nc2)cc1	-3.8%	i	?	4.47µM*	7.5%	?	?	2.48µM*
O=C(O)c1cccc(-c2noc(-c3ccc(F)cc3)n2)c1	/	/	/	/	/	4.95µM*	0.0056µM*	0.0044µM*
Cc1ccccc1-c1ccc(COc2ccc3c(cnn3CCC(=O)O)c2)cc1	-15.8%[70.6 µM]	4.7%[88.5 µM]	?	?	?	19.6%[49.3 µM]	13.3%[49.3 µM]	16.1µM*
CC(=O)c1cc(C(=O)N2CCC(O)(c3ccc(C)cn3)CC2)c(=O)[nH]c1C	4.4%	1.0%	-1.4%	i	1.0%	/	/	/
CNC(=O)[C@H]1C[C@H](Oc2ccccc2)CN1C(=O)c1ccc(OC)c(OC)c1	-12.4%	-12.3%	i	i	-2.4%	/	/	/
Cc1cc(C(=O)N2CCC(Cc3ccc(C(N)=O)cc3)CC2)n(C)n1	1.4%	?	-21.8%	i	?	/	/	/
O=C(NCCOc1ccccc1)c1cnc2n1CCN(Cc1cccs1)CC2	-8.7%[70.6 µM]	i	?	i	?	/	/	/
O=C(O)c1ccc(-c2noc(-c3ccccc3F)n2)cc1	/	/	/	/	/	?	0.248µM*	0.197µM*
Cc1ccccc1NCc1nc2c(n1Cc1ccccc1)C(=O)N(C)CCN2	-22.3%[70.6 µM]	-11.4%[88.5 µM]	-13.0%[138 µM]	i	?	/	/	/
SMILES	NPR1 antag	GPT2 inhibitor	3T3 cytotox	FLuc inh-1	HEK cytotox	FLuc SDR no ATP	FLuc SDR ATP	FLuc inh-2
Cc1ccc(C(=O)N2CCC(Cc3nc(-c4cnccn4)no3)CC2)cc1C	-6.8%	i	?	i	-29.7%	/	/	/
Cc1ccc(Nc2ccnc(N3CCCC(C(=O)NC(C)C)C3)n2)cc1 (centres undefined)	/	-6.4%	?	/	?	/	/	/
CCCCCc1ccc(/C=C/C(=O)Nc2cc(Cl)ccc2C(=O)O)cc1	/	i	/	/	/	/	/	/
Cc1csc(S(=O)(=O)N2CCOC(CCc3ccccc3)C2)c1 (centres undefined)	1.2%	-10.5%	-32.2%	i	?	/	/	/
O=C1NC(=NC2CCCC2)C2(CCCN(Cc3ccc(F)cc3)C2)N1c1cc(F)cc(F)c1 (centres undefined)	/	i	?	/	?	/	/	/
CC(C)C1=NOC2(CCCN(Cc3ccc(C(F)(F)F)cc3)C2)C1 (centres undefined)	/	-2.5%	-18.6%	/	?	/	/	/
CN1CCC2(C1)CN(CC1CC1)c1ccc(C(=O)Nc3ccccc3)cc12 (centres undefined)	-0.7%[70.6 µM]	1.5%[88.5 µM]	?	?	?	/	/	/
COCc1nncn1C1CCN(C(=O)c2cccc(C(F)(F)F)c2)CC1	0.5%	-8.0%	0.5%	i	12.5%	/	/	/
COc1ccc(-c2nc3ccccc3s2)cc1NC(=O)c1cccc(F)c1	/	/	/	/	/	9.5%	8.0%	-11.5%
COc1ccccc1NC(=O)c1cc(-c2ccc(C(F)(F)F)cc2)nc2c1cnn2C	/	/	-22.4%	/	-9.2%	/	/	/
Cc1cccc(-c2nc(CN3CCC(C(=O)NCCc4noc(-c5ccncc5)n4)CC3)c(C)o2)c1	/	0.2%	-21.7%	/	-22.2%	/	/	/
O=C1CC(c2ccccc2)N(C(=O)CNC(=O)Cn2c(=O)oc3ccccc32)CCCCCN1 (centres undefined)	-2.9%	i	i	i	3.5%	/	/	/
CC(C)C(=O)NC1CCN(Cc2ccc(-c3nc4cccc(Cl)c4s3)cc2)CC1	/	/	/	/	/	12.7%	8.7%	-6.1%
O=C1CC(c2ccccc2)N(C(=O)CNC(=O)Nc2ccc3c(c2)OCCO3)CCCCCN1 (centres undefined)	-2.4%	2.7%	-2.3%	10µM*	-2.1%	15.4%	13.8%	?
CN(C)c1ccc(-c2noc([C@@H]3CCCN3Cc3cnc4ccccc4c3)n2)cn1	14.1µM*	?	?	14.1µM*	?	14.5%[49.3 µM]	10.7%[49.3 µM]	-1.7%[49.3 µM]
